For some assays here: Potency and affinity values are given separately.
Assays:
Design in all cases: scale not given: direction of the effect not stated beside the values
[1] = molecular target: Protein translocase subunit SecA (Escherichia coli (strain K12)) (UniProt P10408); experiment: Assay to Identify E. coli SecA ATPase Inhibitors; type: functional; conditions: 30 µM
[2] = molecular target: T1, Ubiquitin-activating enzyme e1, putative (Leishmania donovani (strain BPK282A1)) (UniProt E9BSI1); experiment: Leishmania donovani Ubiquitin Activating Enzyme (LdE1); type: functional; conditions: 30 µM
T1 sequence (whole entry): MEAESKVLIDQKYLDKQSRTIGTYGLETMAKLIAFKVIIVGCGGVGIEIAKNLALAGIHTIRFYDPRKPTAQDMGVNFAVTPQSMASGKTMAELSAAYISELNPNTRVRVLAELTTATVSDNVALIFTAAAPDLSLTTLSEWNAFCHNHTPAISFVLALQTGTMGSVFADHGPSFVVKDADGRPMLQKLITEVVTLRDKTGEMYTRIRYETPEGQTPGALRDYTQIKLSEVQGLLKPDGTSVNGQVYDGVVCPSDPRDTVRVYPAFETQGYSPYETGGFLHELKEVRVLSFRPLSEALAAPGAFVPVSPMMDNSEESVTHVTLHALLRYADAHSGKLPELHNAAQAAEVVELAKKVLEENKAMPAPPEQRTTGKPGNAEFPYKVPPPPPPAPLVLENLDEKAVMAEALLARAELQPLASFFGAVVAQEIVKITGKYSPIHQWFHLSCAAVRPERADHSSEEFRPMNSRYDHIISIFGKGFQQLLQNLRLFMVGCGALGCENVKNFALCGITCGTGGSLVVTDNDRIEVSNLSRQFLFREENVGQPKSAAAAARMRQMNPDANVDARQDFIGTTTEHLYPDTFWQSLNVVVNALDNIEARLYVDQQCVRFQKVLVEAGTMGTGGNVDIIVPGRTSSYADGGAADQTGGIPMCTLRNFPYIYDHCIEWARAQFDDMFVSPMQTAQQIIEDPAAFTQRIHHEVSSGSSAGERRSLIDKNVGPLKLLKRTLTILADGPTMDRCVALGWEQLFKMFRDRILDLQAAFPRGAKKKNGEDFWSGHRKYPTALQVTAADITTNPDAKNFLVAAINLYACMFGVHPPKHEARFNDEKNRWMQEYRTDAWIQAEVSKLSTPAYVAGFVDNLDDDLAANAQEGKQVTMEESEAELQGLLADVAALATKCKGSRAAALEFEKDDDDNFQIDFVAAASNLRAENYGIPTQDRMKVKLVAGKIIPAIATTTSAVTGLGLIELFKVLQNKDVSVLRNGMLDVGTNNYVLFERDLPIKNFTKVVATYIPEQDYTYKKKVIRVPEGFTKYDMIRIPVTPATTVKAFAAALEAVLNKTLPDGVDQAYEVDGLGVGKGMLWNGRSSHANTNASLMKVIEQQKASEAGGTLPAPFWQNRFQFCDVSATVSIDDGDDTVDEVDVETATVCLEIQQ

[3] = molecular target: AMP-activated protein kinase, AMPK (Homo sapiens) (UniProt P54646+O43741+P54619+Q9UGJ0+Q9Y478+Q13131+Q9UGI9); experiment: AMP-dependent Kinase enzyme assay. An in vitro enzyme assay that detects ADP turnover that is directly proportional to AMPK activity. This uses naive AMPK that is activated during the assay with MK-8722; type: functional; conditions: 30 µM
[4] = molecular target: Sialic acid-binding Ig-like lectin 9 (Homo sapiens) (UniProt Q9Y336); experiment: Hs-Siglec9 ALPHAscreen SOP 20170721; conditions: 10 µM
Chain of Sialic acid-binding Ig-like lectin 9 (Homo sapiens) (Q9Y336 whole entry): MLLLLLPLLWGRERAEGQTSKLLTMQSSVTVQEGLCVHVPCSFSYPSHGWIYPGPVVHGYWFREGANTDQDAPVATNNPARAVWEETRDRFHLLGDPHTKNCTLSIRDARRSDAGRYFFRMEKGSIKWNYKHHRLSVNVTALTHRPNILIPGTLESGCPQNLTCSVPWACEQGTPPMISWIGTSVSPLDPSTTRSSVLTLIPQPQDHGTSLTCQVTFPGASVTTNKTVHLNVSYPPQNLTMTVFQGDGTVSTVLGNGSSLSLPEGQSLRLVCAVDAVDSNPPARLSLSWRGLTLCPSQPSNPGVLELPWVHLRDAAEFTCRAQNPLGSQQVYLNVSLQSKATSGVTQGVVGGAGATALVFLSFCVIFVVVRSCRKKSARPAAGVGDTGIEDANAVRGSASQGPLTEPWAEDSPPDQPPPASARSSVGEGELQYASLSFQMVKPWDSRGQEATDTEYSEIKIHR

Trypanosoma cruzi = experiment: Trypanosoma cruzi phosphomannomutase and mannose-1-phosphate guanylyltransferase assay; type: functional; conditions: 10 µM
[5] = molecular target: T2, Arginase-2, mitochondrial (Homo sapiens) (UniProt P78540); experiment: in vitro enzyme assay to detect the production of urea directly proportional to the activity of Arginase II; type: functional; conditions: 33.3 µM; also: in the data most compounds retested in dose-response had high values
T2 sequence (whole entry): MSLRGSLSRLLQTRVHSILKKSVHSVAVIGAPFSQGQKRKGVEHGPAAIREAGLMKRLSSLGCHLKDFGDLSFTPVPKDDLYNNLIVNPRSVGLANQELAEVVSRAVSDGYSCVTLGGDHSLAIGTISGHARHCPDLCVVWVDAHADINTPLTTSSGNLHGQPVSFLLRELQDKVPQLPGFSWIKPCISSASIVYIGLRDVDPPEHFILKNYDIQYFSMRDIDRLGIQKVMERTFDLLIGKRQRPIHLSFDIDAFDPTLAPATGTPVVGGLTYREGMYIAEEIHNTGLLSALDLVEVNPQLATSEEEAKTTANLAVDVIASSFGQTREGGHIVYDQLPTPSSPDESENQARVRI

[6] = molecular target: T3, Proteasome subunit beta (Trypanosoma cruzi) (UniProt O96673); experiment: Trypanosoma cruzi proteasome chymotrypsin-like activity (TcProtChymo) assay.; also: in the data most compounds retested in dose-response had high values; type: functional; conditions: 9.37 µM
T3 sequence (whole entry): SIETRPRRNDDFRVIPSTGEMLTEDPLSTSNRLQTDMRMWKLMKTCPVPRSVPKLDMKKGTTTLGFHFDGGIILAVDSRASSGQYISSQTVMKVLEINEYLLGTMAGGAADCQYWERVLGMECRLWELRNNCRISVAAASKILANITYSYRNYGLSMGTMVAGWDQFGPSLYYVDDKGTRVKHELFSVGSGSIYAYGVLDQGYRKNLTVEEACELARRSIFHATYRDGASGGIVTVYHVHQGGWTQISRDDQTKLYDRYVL

Homo sapiens = species: Homo sapiens; experiment: To identify inhibition of the IFN signalling (Jak-Stat) pathway via expression of an eGFP reporter gene under the control of an IFN-stimulated response element (ISRE) containing MxA promoter.; type: functional; conditions: 30 µM
[7] = molecular target: T4, Tyrosyl-tRNA synthetase, putative (Trypanosoma cruzi (strain CL Brener)) (UniProt Q4DSP6); experiment: Trypanosoma cruzi tyrosyl tRNA synthetase (TcYRS) _High Tyrosine SOP; type: functional; conditions: 30 µM; also: in the data most compounds retested in dose-response had high values
T4 sequence (whole entry): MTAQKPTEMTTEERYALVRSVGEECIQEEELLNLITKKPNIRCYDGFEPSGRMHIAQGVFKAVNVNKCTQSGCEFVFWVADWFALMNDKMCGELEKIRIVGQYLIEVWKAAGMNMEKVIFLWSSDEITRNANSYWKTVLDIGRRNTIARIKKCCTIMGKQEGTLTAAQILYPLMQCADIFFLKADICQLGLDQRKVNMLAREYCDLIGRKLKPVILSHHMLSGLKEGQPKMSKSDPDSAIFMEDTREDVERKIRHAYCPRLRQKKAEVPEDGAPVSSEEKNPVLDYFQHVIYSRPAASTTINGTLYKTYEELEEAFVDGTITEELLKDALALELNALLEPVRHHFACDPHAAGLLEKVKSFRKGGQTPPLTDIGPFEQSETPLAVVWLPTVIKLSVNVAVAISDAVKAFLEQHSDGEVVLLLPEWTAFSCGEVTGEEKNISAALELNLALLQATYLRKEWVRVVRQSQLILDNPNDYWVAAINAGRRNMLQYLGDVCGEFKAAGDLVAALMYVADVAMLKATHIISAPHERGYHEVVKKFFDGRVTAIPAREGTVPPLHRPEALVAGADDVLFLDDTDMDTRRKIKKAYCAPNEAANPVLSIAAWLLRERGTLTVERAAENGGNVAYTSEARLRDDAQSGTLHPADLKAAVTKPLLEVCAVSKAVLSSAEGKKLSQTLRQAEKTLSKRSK

[8] = molecular target: T4, Tyrosyl-tRNA synthetase, putative (Trypanosoma cruzi (strain CL Brener)); experiment: Trypanosoma cruzi tyrosyl tRNA synthetase (TcYRS) SOP; type: functional; conditions: 30 µM
[9] = molecular target: Chromo domain-containing protein 1 (Saccharomyces cerevisiae (strain ATCC 204508 / S288c) (Baker's yeast)) (UniProt P32657); experiment: ScCHD-1 Enzyme Inhibition Assay; type: functional; conditions: 30 µM; also: in the data most compounds retested in dose-response had high values
Chain of Chromo domain-containing protein 1 (Saccharomyces cerevisiae (strain ATCC 204508 / S288c) (Baker's yeast)) (P32657 whole entry, the tested form may be a part): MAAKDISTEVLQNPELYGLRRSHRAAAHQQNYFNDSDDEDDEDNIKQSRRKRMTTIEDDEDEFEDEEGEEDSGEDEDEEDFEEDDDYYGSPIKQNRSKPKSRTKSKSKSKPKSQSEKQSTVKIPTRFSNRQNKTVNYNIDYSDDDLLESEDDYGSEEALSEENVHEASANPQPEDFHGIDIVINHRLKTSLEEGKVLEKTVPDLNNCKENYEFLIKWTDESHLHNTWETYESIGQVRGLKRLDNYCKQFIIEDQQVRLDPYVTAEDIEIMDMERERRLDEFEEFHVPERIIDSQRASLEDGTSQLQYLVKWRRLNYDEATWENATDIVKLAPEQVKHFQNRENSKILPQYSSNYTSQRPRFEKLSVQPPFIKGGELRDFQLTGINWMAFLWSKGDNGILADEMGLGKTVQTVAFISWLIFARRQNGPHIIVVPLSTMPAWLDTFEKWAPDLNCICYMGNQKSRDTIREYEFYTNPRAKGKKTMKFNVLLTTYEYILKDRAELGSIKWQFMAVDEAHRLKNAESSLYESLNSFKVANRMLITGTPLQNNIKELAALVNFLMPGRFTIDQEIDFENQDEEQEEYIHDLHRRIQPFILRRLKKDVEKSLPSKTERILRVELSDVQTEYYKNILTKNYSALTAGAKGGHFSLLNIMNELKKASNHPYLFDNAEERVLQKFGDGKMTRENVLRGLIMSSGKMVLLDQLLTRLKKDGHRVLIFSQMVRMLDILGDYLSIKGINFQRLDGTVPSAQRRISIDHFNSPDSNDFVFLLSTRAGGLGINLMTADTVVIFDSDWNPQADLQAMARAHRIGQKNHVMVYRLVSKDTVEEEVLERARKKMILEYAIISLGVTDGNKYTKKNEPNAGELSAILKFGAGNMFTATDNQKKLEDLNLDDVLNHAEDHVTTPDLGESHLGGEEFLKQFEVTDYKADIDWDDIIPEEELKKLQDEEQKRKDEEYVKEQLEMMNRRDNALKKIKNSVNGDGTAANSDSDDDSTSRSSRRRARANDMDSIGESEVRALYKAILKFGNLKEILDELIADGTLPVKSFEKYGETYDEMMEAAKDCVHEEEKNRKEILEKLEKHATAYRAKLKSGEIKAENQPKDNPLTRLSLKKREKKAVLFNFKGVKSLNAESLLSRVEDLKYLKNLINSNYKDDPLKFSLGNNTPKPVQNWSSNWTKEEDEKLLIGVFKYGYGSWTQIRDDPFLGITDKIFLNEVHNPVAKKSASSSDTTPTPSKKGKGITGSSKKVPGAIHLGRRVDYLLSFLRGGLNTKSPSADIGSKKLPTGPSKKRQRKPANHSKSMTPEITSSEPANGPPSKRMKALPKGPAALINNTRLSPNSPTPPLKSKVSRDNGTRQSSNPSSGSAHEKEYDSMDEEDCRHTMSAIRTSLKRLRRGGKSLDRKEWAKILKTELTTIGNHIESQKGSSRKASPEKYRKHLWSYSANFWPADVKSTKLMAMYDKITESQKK

Chain of Protein translocase subunit SecA (Escherichia coli (strain K12)) (P10408 whole entry): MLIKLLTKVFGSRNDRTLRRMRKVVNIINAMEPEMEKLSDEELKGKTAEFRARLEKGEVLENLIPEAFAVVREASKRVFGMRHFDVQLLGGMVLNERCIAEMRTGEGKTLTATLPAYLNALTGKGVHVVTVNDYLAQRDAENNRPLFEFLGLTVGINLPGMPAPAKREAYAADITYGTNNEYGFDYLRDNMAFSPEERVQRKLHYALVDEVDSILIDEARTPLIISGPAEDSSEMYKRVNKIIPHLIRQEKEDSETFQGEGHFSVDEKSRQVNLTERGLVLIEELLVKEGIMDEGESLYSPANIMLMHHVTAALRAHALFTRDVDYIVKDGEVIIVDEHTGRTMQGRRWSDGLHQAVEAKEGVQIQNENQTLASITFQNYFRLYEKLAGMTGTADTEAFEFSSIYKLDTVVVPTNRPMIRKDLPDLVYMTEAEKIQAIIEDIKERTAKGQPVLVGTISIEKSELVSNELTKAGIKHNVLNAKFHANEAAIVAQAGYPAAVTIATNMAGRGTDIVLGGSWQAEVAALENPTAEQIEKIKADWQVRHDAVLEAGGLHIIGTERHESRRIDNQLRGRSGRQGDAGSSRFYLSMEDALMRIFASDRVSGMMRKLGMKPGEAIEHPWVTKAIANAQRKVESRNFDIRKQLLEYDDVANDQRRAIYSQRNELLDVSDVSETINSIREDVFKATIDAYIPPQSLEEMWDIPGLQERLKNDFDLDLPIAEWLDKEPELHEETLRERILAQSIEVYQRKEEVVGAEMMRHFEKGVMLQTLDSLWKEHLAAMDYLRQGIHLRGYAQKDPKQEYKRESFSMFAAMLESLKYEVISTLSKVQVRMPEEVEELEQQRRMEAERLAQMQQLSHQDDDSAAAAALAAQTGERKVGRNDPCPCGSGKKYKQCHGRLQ

| SMILES | Percent Effect [1] [%] | Percent Effect [2] [%] | Percent Effect [3] [%] | Percent Effect [4] [%] | Percent Effect (Trypanosoma cruzi) [%] | Percent Effect [5] [%] | Percent Effect [6] [%] | Percent Effect (Homo sapiens) [%] | Percent Effect [7] [%] | Percent Effect [8] [%] | Percent Effect [9] [%] |
| --- | --- | --- | --- | --- | --- | --- | --- | --- | --- | --- | --- |
| COCCO[C@@H]1CCN(C(=O)c2ccc(C)o2)[C@@H]1Cc1cnn(C)c1 | -5.35 | -2.7 | -1.64 | -4.98 | -2.54 | -2.08 | 7.69 | -13 | 0.99 | -1.22 | 4.49 |
| O=C(c1cc[nH]n1)N1CCCC1C1CCN(Cc2ccccc2)CC1 (configuration not stated) | -0.52 | -7.89 | 10.9 | 1.13 | -7.11 | 1.18 | 16.6 | -0.106 | 4.25 | 7.79 | -1.17 |
| COc1nccc(N2CCN(Cc3ccc(C)cc3)C(=O)C2)c1C#N | -1.96 | 15.6 | -4.99 | 5.78 | 8.16 | -33.1 | 13.3 | -2.81 | 8.6 | 21 | 9 |
| CC(C)(C)c1n[nH]cc1CN1CCc2nc3ccsc3c(=O)n2CC1 | -2.34 | 25.7 | 7.24 | -3.97 | 2.96 | -7.19 | 18.7 | 43.3 | -1.07 | 3.9 | -5.96 |
| Cc1cnn(CC2CCCN2Cc2nnsc2Cl)c1 (configuration not stated) | -4.93 | 0 | -0.946 | -0.665 | -3.68 | -2.66 | 0.573 | 28.5 | 2.46 | -3.8 | 3.6 |
| COCCN(Cc1ccoc1)C(=O)c1ccccc1Cl | -4.82 | 0 | 0.957 | -4.22 | -4.24 | -1.94 | 0.522 | 14.2 | 1.06 | 1.28 | -1.4 |
| Cc1nnc2n1CCN(CCS(=O)(=O)c1ccccc1)C2 | -2.96 | 15.6 | 2.16 | 8.34 | 1.69 | -3.2 | -2.03 | 27.6 | 2.91 | 14.6 | -8 |
| COCc1ccccc1NC(=O)[C@@H]1CCCN1C(=O)c1ccco1 | -0.218 | 9.72 | -5.33 | 20.1 | 2.82 | 6.62 | 12.8 | 8.02 | 1.05 | 5.13 | -1.82 |
| Cc1ccc(CNC(=O)CN2CCN(CC(O)c3ccco3)CC2)cc1 (configuration not stated) | -2.27 | 20.8 | -4.52 | -0.747 | 0.0986 | -1.94 | 9.4 | 7.63 | 4.23 | 24.4 | -10.3 |
| CN(Cc1ccco1)Cc1ccccc1CNC(=O)c1ccc[nH]1 | 0.847 | -10.8 | -0.911 | 10 | 2.32 | 14.3 | 9.31 | 19.5 | 3.7 | 12.2 | -4.76 |
| COCCN1C(=O)C[C@H]2[C@H]1CCN2Cc1cccc(C#N)c1 | -2.88 | 2.67 | 7.27 | -1.09 | -2.95 | 3.03 | 5.9 | 6.32 | 1.06 | 1.28 | 1.66 |
| CCn1cc2c(n1)CN(CC1CC1)CC2COCC1CC1 (configuration not stated) | -2.46 | 10.7 | 4.51 | -3.73 | -1.77 | -5.36 | 9.25 | -20.4 | 5.32 | 8.97 | -4.66 |
| CCn1ccnc1CN1CCN(C(C)C(=O)NC2CCCCC2)CC1 (configuration not stated) | -6.02 | 5.26 | -1.96 | -3.82 | -7.71 | 0.766 | 5.68 | 24.7 | -3.43 | -4.88 | 5.81 |
| COCc1nc2cc(NCc3ccc(C)o3)ccc2o1 | -4.96 | 13.5 | -42.7 | 8.51 | 6.05 | 37.1 | 14.3 | -1.74 | 13.9 | 15.8 | -2.51 |
| CC(Cn1cccn1)NC(=O)NCCc1cnn(C)c1 (configuration not stated) | 1.95 | 2.53 | -9 | -14.8 | -9.91 | 0.38 | 10.7 | 24.5 | 5.42 | 8.86 | -3.48 |
| O=c1oc(-c2ccc(F)cc2)nn1CN1CCN(C2CCCC2)CC1 | -3.25 | 18.2 | 2.12 | -0.647 | -2.25 | -3.56 | 7.6 | -3.58 | 9.71 | 19.5 | -6.38 |
| O=C(NS(=O)(=O)c1cc(Cl)sc1Cl)c1cccc2c1OCCO2 | -8.74 | -11 | 3.09 | -2.91 | -6.07 | -1.36 | 13.5 | 24.9 | -22.6 | -42.5 | -4.53 |
| CCNC(=O)NC(=O)CSC(C)c1c(F)cccc1F (configuration not stated) | -5.95 | 2.67 | 1.21 | -3.31 | -5.55 | -4.17 | 22.3 | 10.5 | 0.546 | -1.24 | -6.68 |
| Cc1nc(C)n(C2CCCN(C(=O)Cc3n[nH]c4ccccc34)C2)n1 (configuration not stated) | -5.17 | -2.6 | 5.72 | 7.39 | 1.69 | -7.47 | 4.56 | 5.91 | 5.83 | 14.6 | -7.79 |
| CCCn1nc2c(cc1=O)CN(Cc1nc(CCOC)no1)CC2 | -1.92 | 0 | -119 | -3.46 | -0.781 | 0.417 | 10.6 | -1.9 | -7.92 | -6.1 | -7.2 |
| Clc1ccc2cccnc2c1CN1CCCC1Cn1cncn1 (configuration not stated) | -1.02 | -10.8 | -3.88 | -0.559 | -5.85 | 4.99 | 7.18 | 63.7 | 7.92 | -1.22 | 5.04 |
| CCS(=O)(=O)N1CCO[C@H]2[C@H](OCC3CCCC3)CC[C@@H]21 | -3.86 | 5.33 | 0.773 | 0.841 | 5.21 | -50.7 | 7.01 | 2.31 | 1.04 | 15 | -5.43 |
